In PubChem BioAssay (Tox21):
Results filed as inconclusive are left out. Calls of active or inactive are those of the source. Unless noted, calls follow the shape of the dose curve; as a rule, active = well fitted curve in the direction sought with a large enough effect in the repeat runs; inconclusive = weak or mixed curves; inactive = no such curve, though single readings can be large; an effect the other way counts as inactive or inconclusive.

Columns and labels:
[1] = qHTS assay to identify small molecule agonists of the estrogen receptor alpha (ER-alpha) signaling pathway in the presence of an antagonist - cell viability counter screen (AID 1259386);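 also: series mostly up to about 92 µM; cells exposed to compounds for 22 h at 37 °C before the viability read; nearly all actives have a fitted effect of over 30% in size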
Summary of the method: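 VM7Luc4E2, stripped-serum pre-culture 5 d; 24hr plating; +ICI-182,780 10.0nM final; cpds 15 conc, 22hr, 37C/5% CO2; CellTiter-Fluor added at 21hr, fluorescence 1hr later.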

[2] = molecular target: Progesterone receptor (Homo sapiens) (UniProt P06401); assay: qHTS assay to identify small molecule agonists of the progesterone receptor (PR) signaling pathway (AID 1346784; calls by dose curve; also: nearly all actives have a fitted effect of over 30% in size)
Chain of Progesterone receptor (Homo sapiens) (P06401 whole entry, looked up): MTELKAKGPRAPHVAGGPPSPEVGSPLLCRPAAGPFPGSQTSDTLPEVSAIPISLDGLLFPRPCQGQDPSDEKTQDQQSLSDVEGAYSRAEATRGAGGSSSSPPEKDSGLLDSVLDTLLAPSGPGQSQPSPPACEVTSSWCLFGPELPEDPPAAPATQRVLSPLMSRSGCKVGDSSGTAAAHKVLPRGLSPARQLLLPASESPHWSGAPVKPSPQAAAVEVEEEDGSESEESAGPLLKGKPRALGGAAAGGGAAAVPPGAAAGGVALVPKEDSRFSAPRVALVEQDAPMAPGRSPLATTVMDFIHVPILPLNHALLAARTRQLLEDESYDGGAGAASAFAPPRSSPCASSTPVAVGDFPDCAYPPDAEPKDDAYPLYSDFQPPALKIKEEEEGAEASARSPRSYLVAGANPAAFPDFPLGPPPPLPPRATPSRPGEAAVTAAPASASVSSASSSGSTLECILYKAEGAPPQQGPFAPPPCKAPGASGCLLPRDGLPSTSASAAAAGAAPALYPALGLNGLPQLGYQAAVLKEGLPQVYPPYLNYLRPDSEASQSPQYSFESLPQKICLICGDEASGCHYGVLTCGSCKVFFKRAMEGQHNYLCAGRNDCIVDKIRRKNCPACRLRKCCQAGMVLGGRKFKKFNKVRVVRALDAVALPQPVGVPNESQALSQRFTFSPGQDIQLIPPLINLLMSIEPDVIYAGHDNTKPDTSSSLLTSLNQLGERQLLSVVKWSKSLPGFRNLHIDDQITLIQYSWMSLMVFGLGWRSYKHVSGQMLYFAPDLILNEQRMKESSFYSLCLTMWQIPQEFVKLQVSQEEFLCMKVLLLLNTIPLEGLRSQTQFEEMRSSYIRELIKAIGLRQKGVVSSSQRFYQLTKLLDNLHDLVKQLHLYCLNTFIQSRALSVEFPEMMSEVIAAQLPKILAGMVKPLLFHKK
Summary of the method: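 Reporter assay, GripTite PR-UAS-bla HEK 293T cells: 16 hr exposure to DMSO-dissolved compounds at 37C, 5% CO2, in steroid-depleted (2% charcoal-stripped FBS) medium; beta-lactamase measured by FRET fluorescence.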

[3] = molecular target: Progesterone receptor (Homo sapiens) (UniProt P06401); assay: qHTS assay to identify small molecule antagonists of the progesterone receptor (PR) signaling pathway (AID 1346795; active = well fitted inhibition curve with a large enough effect in the signal ratio in the repeat runs, not every such curve was filed as active; the % refers to the signal ratio)
Summary of the method: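 Stimulus R5020 at 1 nM final; cells HEK293T PR-UAS-bla; medium with 2% charcoal-stripped FBS; compound exposure 16 hr at 37C, 5% CO2; detection by FRET beta-lactamase substrate, 2 hr, room temperature.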

[4] = qHTS assay to identify small molecule antagonists of the progesterone receptor (PR) signaling pathway - cell viability counter screen (AID 1346798); also: series mostly up to about 92 µM; nearly all actives have a fitted effect of over 50% in size
Summary of the method: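 In the same plates used for the beta-lactamase readout, cell viability of compound- and R5020-treated PR-UAS-bla HEK293T cells (16 hr, 37C) was assessed by CellTiter-Glo luminescence.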

[5] = qHTS assay to identify small molecule agonists of the progesterone receptor (PR) signaling pathway - cell viability counter screen (AID 1346799; calls by dose curve; also: nearly all actives have a fitted effect of over 45% in size)
Summary of the method: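 Multiplexed viability read: CellTiter-Glo luminescence, 30 min RT, following LiveBLAzer FRET measurement on PR-UAS-bla HEK293T cells exposed to compounds 16 hr.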

[6] = qHTS assay to identify small molecule antagonists of the TGF-beta/Smad signaling pathway - cell viability counter screen (AID 1346824); also: nearly all actives have a fitted effect of over 50% in size
Summary of the method: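 Cytotoxicity counter-screen run in the same wells as the beta-lactamase Smad reporter read: CellTiter-Glo luminescence after 30 min at room temperature. HEK 293T SBE-bla cells had 5 hr compound exposure at 37 C with TGF-beta1 (0.25 ng/mL stock).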

[7] = qHTS assay to identify small molecule agonists of the TGF-beta/Smad signaling pathway - cell viability counter screen (AID 1346829); also: top concentration of the series differs between compounds; nearly all actives have a fitted effect of over 45% in size
Summary of the method: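 SBE-bla HEK 293T cells plated overnight, compound exposure 5 hr at 37 C. Viability read in the same wells by CellTiter-Glo luminescence after 30 min at room temperature, following the beta-lactamase read.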

[8] = qHTS assay to identify small molecule agonists of the TGF-beta/Smad signaling pathway (AID 1346859; active = well fitted activation curve with a large enough effect in the signal ratio in the repeat runs, not every such curve was filed as active; the % refers to the signal ratio; also: series mostly up to about 77 µM)
Summary of the method: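 Screening used HEK 293T SBE-bla cells at 4,000/well. Test agents: 5 hr, 37 C. Detection: FRET substrate, 2 hr RT, then excitation 405 nm with emissions at 460 and 530 nm.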

[9] = molecular target: Thyrotropin-releasing hormone receptor (Homo sapiens) (UniProt P34981); assay: qHTS assay to identify small molecule antagonists of the thyrotropin-releasing hormone receptor (TRHR) signaling pathway (AID 1346877; active = well fitted inhibition curve with a large enough effect in the repeat runs, not every such curve was filed as active; also: series mostly up to about 51 µM)
Chain of Thyrotropin-releasing hormone receptor (Homo sapiens) (P34981 whole entry, looked up): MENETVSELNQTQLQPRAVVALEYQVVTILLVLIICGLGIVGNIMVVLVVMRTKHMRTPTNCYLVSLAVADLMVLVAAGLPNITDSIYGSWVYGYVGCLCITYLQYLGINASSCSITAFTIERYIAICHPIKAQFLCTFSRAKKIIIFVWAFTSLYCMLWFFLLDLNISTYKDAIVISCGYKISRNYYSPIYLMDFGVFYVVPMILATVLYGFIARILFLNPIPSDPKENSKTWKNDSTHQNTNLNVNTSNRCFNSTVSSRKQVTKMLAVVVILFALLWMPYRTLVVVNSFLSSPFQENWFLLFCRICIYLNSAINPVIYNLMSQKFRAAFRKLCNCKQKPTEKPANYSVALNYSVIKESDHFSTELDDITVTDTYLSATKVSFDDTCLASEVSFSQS
Summary of the method: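 Intracellular calcium fluorescence, read kinetically every second over 3 min, reports TRH-evoked signalling in HEK293 cells carrying TRHR. Test compounds were added 5 min ahead of a 1 nM TRH challenge.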

[10] = molecular target: Thyrotropin-releasing hormone receptor (Homo sapiens) (UniProt P34981); assay: qHTS assay to identify small molecule agonists of the thyrotropin-releasing hormone receptor (TRHR) signaling pathway (AID 1346891; calls by dose curve; also: series mostly up to about 58 µM)
Summary of the method: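 Readout was intracellular calcium fluorescence in TRHR-Hek293 cells. Cells were incubated 18 h, dye-loaded 2 h at 37 °C, and treated with compound in agonist mode.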

[11] = Human pregnane X receptor (PXR) small molecule agonists, qHTS cell viability counter screen (AID 1346977); also: nearly all actives have a fitted effect of over 50% in size
Summary of the method: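 In each well, the PXR reporter HepG2 line was checked for viability: CellTiter-Fluor reagent added 23hr post-dosing, fluorescence read after 1hr incubation at 37C.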

[12] = Caspase-3/7 induction in HepG2 cells by small molecules, qHTS assay (AID 1346978); also: nearly all actives have a fitted effect of over 15% in size
Summary of the method: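 Caspase-3/7 induction was measured by Caspase-Glo 3/7 luminescence (30 min, room temperature) after a 17 hr compound exposure of wild-type HepG2 cells seeded at 2,000 per well and pre-incubated 5 hr.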

[13] = Caspase-3/7 induction in CHO-K1 cells by small molecules, qHTS cell viability counter screen (AID 1346979); also: nearly all actives have a fitted effect of over 35% in size
Summary of the method: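 Following a 5hr settling period, CHO-K1 cells at 1,500 per well received DMSO-dissolved compounds. Cell viability was quantified 16hr later by CellTiter-Fluor fluorescence, measured after 1hr with reagent at 37C.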

[14] = Caspase-3/7 induction in CHO-K1 cells by small molecules, qHTS assay (AID 1346980); also: nearly all actives have a fitted effect of over 15% in size
Summary of the method: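 Luminescent Caspase-Glo 3/7 read (30min, room temperature) quantified apoptosis induction. Cells were wild-type CHO-K1, treated with compound for 17hr at 37 C and 5% CO2.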

[15] = Caspase-3/7 induction in HepG2 cells by small molecules, qHTS cell viability counter screen (AID 1346981); also: series mostly up to about 92 µM; nearly all actives have a fitted effect of over 30% in size
Summary of the method: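 HepG2, WT, 2,000 cells/well; 5 hr pre-incubation 37 C/5% CO2; compound pin-transferred from DMSO; 16 hr exposure; CellTiter-Fluor, 1 hr; fluorescence read.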

[16] = molecular target: Nuclear receptor subfamily 1 group I member 2 (Homo sapiens) (UniProt O75469); assay: Human pregnane X receptor (PXR) small molecule agonists, qHTS assay (AID 1346982); also: nearly all actives have a fitted effect of over 35% in size
Chain of Nuclear receptor subfamily 1 group I member 2 (Homo sapiens) (O75469 whole entry, looked up): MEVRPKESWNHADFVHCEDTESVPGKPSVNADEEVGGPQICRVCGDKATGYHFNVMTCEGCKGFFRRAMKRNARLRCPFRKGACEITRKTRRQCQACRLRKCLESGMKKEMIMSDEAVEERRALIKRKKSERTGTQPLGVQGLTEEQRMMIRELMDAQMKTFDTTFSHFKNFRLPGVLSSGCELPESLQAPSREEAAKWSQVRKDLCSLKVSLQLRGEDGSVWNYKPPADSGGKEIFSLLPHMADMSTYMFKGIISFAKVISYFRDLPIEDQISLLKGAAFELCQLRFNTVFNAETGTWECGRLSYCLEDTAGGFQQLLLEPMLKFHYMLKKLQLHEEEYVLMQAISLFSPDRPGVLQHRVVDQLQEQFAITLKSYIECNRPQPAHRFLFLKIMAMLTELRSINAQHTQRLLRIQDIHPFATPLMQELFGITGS
Summary of the method: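 Luciferase signal from ONE-Glo (30 min, room temperature) measured activation of hPXR-driven CYP3A4 reporter expression in PXR-Luc HepG2 cells treated with compounds for 24 hr at 37 C.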

[17] = molecular target: Nuclear receptor subfamily 1 group I member 2 (Rattus norvegicus) (UniProt Q9R1A7); assay: Rat pregnane X receptor (rPXR) activation by small molecules, qHTS assay (AID 1346983); details: rPXR luciferase reporter cells, One-Glo luminescence, 24 h; max activation: hits give high values; also: nearly all actives have a fitted effect of over 20% in size
Chain of Nuclear receptor subfamily 1 group I member 2 (Rattus norvegicus) (Q9R1A7 whole entry, looked up): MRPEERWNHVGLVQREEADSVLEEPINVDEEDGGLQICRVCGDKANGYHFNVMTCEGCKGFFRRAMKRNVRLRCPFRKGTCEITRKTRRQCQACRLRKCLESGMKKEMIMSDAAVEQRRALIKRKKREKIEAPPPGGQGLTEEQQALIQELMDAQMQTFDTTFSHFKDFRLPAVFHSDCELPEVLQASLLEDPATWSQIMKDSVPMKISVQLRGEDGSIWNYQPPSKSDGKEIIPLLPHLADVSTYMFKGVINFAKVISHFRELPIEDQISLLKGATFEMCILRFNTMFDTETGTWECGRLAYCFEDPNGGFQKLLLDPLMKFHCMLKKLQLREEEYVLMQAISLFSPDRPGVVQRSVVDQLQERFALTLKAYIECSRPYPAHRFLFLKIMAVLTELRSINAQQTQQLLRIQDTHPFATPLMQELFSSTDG
Summary of the method: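 Luminescent readout (One-Glo luciferase, 30 min room temperature) followed 24 hr compound treatment at 37 C of rPXR cells plated 2,000 per well and preincubated 5hr; qHTS format with compounds delivered in DMSO.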

[18] = molecular target: Nuclear receptor subfamily 1 group I member 2 (Homo sapiens) (UniProt O75469); assay: CYP3A4 induction through human pregnane X receptor (PXR) by small molecules, qHTS assay (AID 1346984); also: nearly all actives have a fitted effect of over 40% in size
Summary of the method: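 Luminescence readout: luciferase signal after One-Glo (30 min, room temperature), following 3 h at 37C with 3uM final Luciferin-IPA P450 substrate. Cells were DPX-2 (HepG2, PXR/CYP3A4-luc co-transfected) dosed for 24 h.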

[19] = molecular target: Cytochrome P450 2D6 (Homo sapiens) (UniProt P10635); assay: Cytochrome P450 Family 2 Subfamily D Member 6 (CYP2D6) small molecule antagonists: luciferase reporter qHTS assay (AID 1671196); also: series mostly up to about 120 µM; nearly all actives have a fitted effect of over 50% in size
Chain of Cytochrome P450 2D6 (Homo sapiens) (P10635 whole entry, looked up): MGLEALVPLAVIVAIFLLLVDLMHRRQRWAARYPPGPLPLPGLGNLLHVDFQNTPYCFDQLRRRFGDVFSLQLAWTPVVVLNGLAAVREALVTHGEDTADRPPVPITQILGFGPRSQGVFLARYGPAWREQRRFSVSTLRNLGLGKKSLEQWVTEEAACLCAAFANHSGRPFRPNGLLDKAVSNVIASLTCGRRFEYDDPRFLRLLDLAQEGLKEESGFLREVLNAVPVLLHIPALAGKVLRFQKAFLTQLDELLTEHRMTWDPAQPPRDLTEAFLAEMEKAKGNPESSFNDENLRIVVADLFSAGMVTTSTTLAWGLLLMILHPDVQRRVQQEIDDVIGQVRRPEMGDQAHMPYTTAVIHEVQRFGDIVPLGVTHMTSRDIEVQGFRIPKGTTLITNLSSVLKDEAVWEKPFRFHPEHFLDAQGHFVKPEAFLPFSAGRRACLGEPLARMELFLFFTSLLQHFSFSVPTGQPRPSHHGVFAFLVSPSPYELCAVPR
Summary of the method: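 Read-out is luminescence from luciferin formed by CYP2D6 turnover of a proluciferin substrate, recorded as relative luminescence units. Reactions ran 1 h at room temperature after NADPH regeneration solution was added.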

[20] = molecular target: Thyrotropin receptor (Homo sapiens) (UniProt P16473); assay: qHTS assay to identify small molecule antagonists of the thyroid stimulating hormone receptor (TSHR) signaling pathway (AID 1259385; calls by dose curve; also: nearly all actives have a fitted effect of over 20% in size)
Chain of Thyrotropin receptor (Homo sapiens) (P16473 whole entry, looked up): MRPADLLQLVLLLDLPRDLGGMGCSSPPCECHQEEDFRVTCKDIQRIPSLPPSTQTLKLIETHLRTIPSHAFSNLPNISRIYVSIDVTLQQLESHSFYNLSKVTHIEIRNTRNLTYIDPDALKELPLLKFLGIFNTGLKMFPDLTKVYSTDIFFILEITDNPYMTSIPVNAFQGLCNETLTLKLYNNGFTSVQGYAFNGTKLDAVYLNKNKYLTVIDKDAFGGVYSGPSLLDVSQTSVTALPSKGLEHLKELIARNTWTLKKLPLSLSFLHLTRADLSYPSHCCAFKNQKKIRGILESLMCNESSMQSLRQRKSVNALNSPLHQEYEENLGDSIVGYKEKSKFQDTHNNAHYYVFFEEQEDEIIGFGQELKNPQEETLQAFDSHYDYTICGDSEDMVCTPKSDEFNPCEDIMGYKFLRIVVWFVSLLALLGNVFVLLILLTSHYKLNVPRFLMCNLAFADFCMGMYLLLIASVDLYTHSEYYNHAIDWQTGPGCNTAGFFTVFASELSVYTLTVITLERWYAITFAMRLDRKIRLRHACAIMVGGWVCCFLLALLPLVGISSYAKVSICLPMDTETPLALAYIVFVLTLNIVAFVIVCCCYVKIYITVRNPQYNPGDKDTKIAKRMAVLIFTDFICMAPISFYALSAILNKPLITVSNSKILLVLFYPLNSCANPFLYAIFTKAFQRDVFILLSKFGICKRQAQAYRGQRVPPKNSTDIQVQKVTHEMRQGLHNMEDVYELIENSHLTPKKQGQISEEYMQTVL
Summary of the method: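 Antagonist mode: compound-treated TSHR-expressing HEK293 cells were stimulated with 1.5 ng/mL TSH (final) in presence of Ro20-1724 for 30 min at RT. HTRF cAMP detection after 1 h; each compound tested at 15 concentrations, triplicate.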
% is scaled to controls: 0 for no effect and ±100 for the full control effect.

O=c1[nH]c2cc(C(F)(F)F)c(N3CCOCC3)cc2n(CP(=O)(O)O)c1=O
inactive: Potency [1] | Potency [2] | Potency [3] | Potency [4] | Potency [5] | outcome [6] | Potency [7] | Potency [8] | outcome [9] | outcome [10] | Potency [11] | Potency [12] | Potency [13] | outcome [14] | Potency [15] | Potency [16] | max activation [17] -2.81% | Potency [18] | Potency [19]

NC(=O)c1ccccc1[N+](=O)[O-]
inactive: Potency [20] | Potency [2] | Potency [3] | Potency [4] | Potency [5] | outcome [6] | Potency [8] | outcome [9] | outcome [10] | Potency [11] | Potency [12] | Potency [13] | outcome [14] | Potency [15] | Potency [16] | Potency [19]

c1ccc2sc(SSc3nc4ccccc4s3)nc2c1
inactive: activity change, negative = inhibition [20] 2.43% [at 19 µM] | activation [2] -1.06% [at 19 µM] | activity change, negative = inhibition [3] -9.57% [at 18.9 µM] | activity change, negative = cytotoxicity [5] 5.24% [at 19 µM] | viability change, negative = cytotoxic [6] 3.02% [at 15.8 µM] | activity change, negative = cytotoxicity [7] 25.5% [at 15.8 µM] | activation [8] 3.56% [at 15.8 µM] | activity change, negative = cytotoxicity [11] 14.6% [at 19 µM] | caspase activation [12] 1.15% [at 19 µM] | activity change, negative = cytotoxicity [13] 8.61% [at 19 µM] | caspase-3/7 activation [14] -0.79% [at 19 µM] | activity change, negative = cytotoxicity [15] 0.175% [at 19 µM] | activation [16] 0% [at 19 µM] | max activation [17] -4.43% | Potency [18]
